# Experimental data from PubChem BioAssay (NCI).
# Where “and” joins values, the source holds several entries; their conditions need not be identical. Identical values can stand only once. The panel holds about 83,000 compounds, 20% with a hit somewhere; the sample as a whole holds those more often.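 Note: values are percent growth. 100 is the growth of untreated cells, values between 100 and 0 indicate rising inhibition; between -100 and 0 indicates cell death.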 Calls of active or inactive are those of the source. Rule for the calls: active = growth percent below 10; inactive = the rest. Where a SMILES comes first, the peptide text is derived from it.
# Key:
# Assay in all cases: NCI-60 one-dose screen, 48 h (100 = growth as untreated, 0 = no growth, -100 = all killed)
# Conditions in all cases: 10 µM unless noted
# SR leukemia = tested on: SR leukemia
# OVCAR-8 ovarian = tested on: OVCAR-8 ovarian
# OVCAR-5 ovarian = tested on: OVCAR-5 ovarian
# OVCAR-4 ovarian = tested on: OVCAR-4 ovarian
# SK-OV-3 ovarian = tested on: SK-OV-3 ovarian
# IGROV1 ovarian = tested on: IGROV1 ovarian
# OVCAR-3 ovarian = tested on: OVCAR-3 ovarian
# NCI/ADR-RES ovarian = tested on: NCI/ADR-RES ovarian
# T-47D breast = tested on: T-47D breast
# BT-549 breast = tested on: BT-549 breast
# MDA-MB-435 melanoma = tested on: MDA-MB-435 melanoma
# SW-620 colon = tested on: SW-620 colon
# MCF7 breast = tested on: MCF7 breast
# HCT-116 colon = tested on: HCT-116 colon
# KM12 colon = tested on: KM12 colon
# RPMI-8226 leukemia = tested on: RPMI-8226 leukemia
# HCC-2998 colon = tested on: HCC-2998 colon
# HS 578T breast = tested on: HS 578T breast
SMILES,growth (SR leukemia),growth (OVCAR-8 ovarian),growth (OVCAR-5 ovarian),growth (OVCAR-4 ovarian),growth (SK-OV-3 ovarian),growth (IGROV1 ovarian),growth (OVCAR-3 ovarian),growth (NCI/ADR-RES ovarian),growth (T-47D breast),growth (BT-549 breast),growth (MDA-MB-435 melanoma),growth (SW-620 colon),growth (MCF7 breast),growth (HCT-116 colon),growth (KM12 colon),growth (RPMI-8226 leukemia),growth (HCC-2998 colon),growth (HS 578T breast)
Cn1cnc([N+](=O)[O-])c1Sc1ncn[nH]1,126% (inactive),73.8% (inactive),116% (inactive),95.5% (inactive),115% (inactive),105% (inactive),119% (inactive),119% (inactive),94.2% (inactive),101% (inactive),101% (inactive),106% (inactive),102% (inactive),101% (inactive),107% (inactive),,,
CC(=O)NCC(=O)c1ccc([N+](=O)[O-])cc1,104% (inactive),103% (inactive),103% (inactive),113% (inactive),108% (inactive),107% (inactive),105% (inactive),104% (inactive),86.3% (inactive),107% (inactive),104% (inactive),99.5% (inactive),96.5% (inactive),106% (inactive),103% (inactive),104% (inactive),109% (inactive),
CCN(CCNS(C)(=O)=O)c1ccc(N)c(C)c1,94.9% (inactive),78.1% (inactive) and 97.5% (inactive),115% (inactive) and 109% (inactive),69.6% (inactive) and 102% (inactive),98.6% (inactive) and 96% (inactive),70.3% (inactive) and 68.9% (inactive),25.5% (inactive) and 77.8% (inactive),90.2% (inactive) and 96.9% (inactive),1.47% (active) and 56.8% (inactive),73.8% (inactive) and 102% (inactive),28.9% (inactive) and 76.5% (inactive),21.6% (inactive) and -27.2% (active),20.6% (inactive) and 72.8% (inactive),-52.9% (active) and 43.1% (inactive),,59.9% (inactive) and 110% (inactive),103% (inactive) and 102% (inactive),
O=CN1CCCCC1,,117% (inactive),104% (inactive),108% (inactive),113% (inactive),124% (inactive),112% (inactive),103% (inactive),109% (inactive),97.3% (inactive),107% (inactive),102% (inactive),97.6% (inactive),104% (inactive),,177% (inactive),105% (inactive),114% (inactive)
OCC1OC(O)C(O)C(O)C1O (stereo not drawn),106% (inactive),108% (inactive),106% (inactive),103% (inactive),109% (inactive),126% (inactive),120% (inactive),101% (inactive),102% (inactive),110% (inactive),113% (inactive),96.9% (inactive),82.6% (inactive),104% (inactive),,110% (inactive),94% (inactive),
Cl,104% (inactive),98.6% (inactive),105% (inactive),125% (inactive),115% (inactive),120% (inactive),119% (inactive),102% (inactive),101% (inactive),112% (inactive),101% (inactive),100% (inactive),109% (inactive),104% (inactive),,115% (inactive),108% (inactive),
O=C(O)/C=C\C(=O)Nc1cccc2ccccc12,,102% (inactive) and 105% (inactive),100% (inactive) and 104% (inactive),92.2% (inactive) and 115% (inactive),92% (inactive) and 103% (inactive),74.9% (inactive) and 129% (inactive),90.1% (inactive) and 113% (inactive),110% (inactive) and 104% (inactive),120% (inactive) and 107% (inactive),84.4% (inactive) and 91.7% (inactive),113% (inactive) and 103% (inactive),99.5% (inactive) and 106% (inactive),97.3% (inactive) and 101% (inactive),103% (inactive) and 101% (inactive),,81.8% (inactive) and 95.4% (inactive),118% (inactive) and 96.8% (inactive),105% (inactive) and 104% (inactive)
CC(C)NC(=O)N/C=C(\C#N)C(N)=O,,109% (inactive),92.5% (inactive),105% (inactive),104% (inactive),102% (inactive),105% (inactive),100% (inactive),101% (inactive),92.1% (inactive),92.6% (inactive),93.4% (inactive),102% (inactive),90.9% (inactive),92.7% (inactive),116% (inactive),97.5% (inactive),108% (inactive)
NC(Cc1ccccc1)C(=O)NC(Cc1ccccc1)C(=O)O (stereo not drawn) (H-Phe-Phe-OH; configuration not given here),,101% (inactive) and 99.7% (inactive),99% (inactive) and 95.1% (inactive),102% (inactive) and 100% (inactive),97.6% (inactive) and 110% (inactive),99.7% (inactive) and 103% (inactive),108% (inactive) and 111% (inactive),105% (inactive) and 107% (inactive),89.3% (inactive) and 91.7% (inactive),108% (inactive) and 106% (inactive),109% (inactive) and 99.7% (inactive),102% (inactive) and 108% (inactive),98.9% (inactive) and 94.3% (inactive),103% (inactive) and 100% (inactive),,112% (inactive) and 101% (inactive),112% (inactive),
C#CCOC(=O)Nc1ccccc1,,103% (inactive),95.8% (inactive),93.5% (inactive),109% (inactive),109% (inactive),115% (inactive),104% (inactive),109% (inactive),106% (inactive),98.8% (inactive),105% (inactive),87.4% (inactive),105% (inactive),110% (inactive),105% (inactive),100% (inactive),
O=C(O)CCCl,,104% (inactive),99.1% (inactive),98.8% (inactive),118% (inactive),107% (inactive),115% (inactive),108% (inactive),110% (inactive),113% (inactive),109% (inactive),105% (inactive),97.5% (inactive),94.8% (inactive),106% (inactive),101% (inactive),104% (inactive),96.4% (inactive)
N#CC(C#N)N=Nc1ccc(Cl)cc1,,62.1% (inactive),72.6% (inactive),10.1% (inactive),45.8% (inactive),69.4% (inactive),15.2% (inactive),72.2% (inactive),-0.279% (active),77.1% (inactive),79.6% (inactive),15% (inactive),27.3% (inactive),16.9% (inactive),85.9% (inactive),,75.3% (inactive),81.8% (inactive)
CCOC(=O)c1c(C)cc(=O)oc1C,,111% (inactive),101% (inactive),108% (inactive),103% (inactive),99.2% (inactive),121% (inactive),104% (inactive),102% (inactive),97.3% (inactive),,110% (inactive),97.1% (inactive),95.4% (inactive),,97.9% (inactive),103% (inactive),
O=[N+]([O-])c1cccc(SSc2cccc([N+](=O)[O-])c2)c1,,100% (inactive),104% (inactive),105% (inactive),97.8% (inactive),109% (inactive),127% (inactive),116% (inactive),76.9% (inactive),101% (inactive),102% (inactive),109% (inactive),93.7% (inactive),94% (inactive),107% (inactive),,108% (inactive),121% (inactive)
COc1ccc(Nc2ccc3ccccc3c2)cc1,,,97.4% (inactive),79.5% (inactive),72.6% (inactive),,78.7% (inactive),65.7% (inactive),65.6% (inactive),94.7% (inactive),22.1% (inactive),72.1% (inactive),58.1% (inactive),79% (inactive),46.7% (inactive),66.5% (inactive),,96.5% (inactive)
O=C1C=C(Nc2ccccc2)c2ccccc2C1=O,,31.7% (inactive) and 94.3% (inactive),90.2% (inactive) and 109% (inactive),44.4% (inactive) and 82.5% (inactive),108% (inactive) and 90.9% (inactive),65.5% (inactive) and 85.3% (inactive),6.63% (active) and 35.4% (inactive),25.1% (inactive) and 91.4% (inactive),77.2% (inactive) and 102% (inactive),84.3% (inactive) and 100% (inactive),-88% (active) and 99% (inactive),31.5% (inactive) and 94% (inactive),12.9% (inactive) and 78.4% (inactive),6.58% (active) and 92.8% (inactive),65.6% (inactive) and 84.4% (inactive),52.7% (inactive) and 87.3% (inactive),54.3% (inactive) and 90.5% (inactive),
